Hit rate of the full screen: of about 16,000 compounds, about 10 (0.06%) were called active. Rule as the data show it: active = inhibition above about 45%; inactive = the rest. Shown is part of a subset that was picked to be rich in actives.
target: Toll-like receptor 4 (Homo sapiens) (UniProt O00206); experiment: inhibitors of human TLR4-MyD88 binding (AID 811); conditions: Cell-based TLR4-MyD88 binding inhibition assay; at 10 µM; stronger effect = higher value
Sequence (O00206 whole entry, looked up): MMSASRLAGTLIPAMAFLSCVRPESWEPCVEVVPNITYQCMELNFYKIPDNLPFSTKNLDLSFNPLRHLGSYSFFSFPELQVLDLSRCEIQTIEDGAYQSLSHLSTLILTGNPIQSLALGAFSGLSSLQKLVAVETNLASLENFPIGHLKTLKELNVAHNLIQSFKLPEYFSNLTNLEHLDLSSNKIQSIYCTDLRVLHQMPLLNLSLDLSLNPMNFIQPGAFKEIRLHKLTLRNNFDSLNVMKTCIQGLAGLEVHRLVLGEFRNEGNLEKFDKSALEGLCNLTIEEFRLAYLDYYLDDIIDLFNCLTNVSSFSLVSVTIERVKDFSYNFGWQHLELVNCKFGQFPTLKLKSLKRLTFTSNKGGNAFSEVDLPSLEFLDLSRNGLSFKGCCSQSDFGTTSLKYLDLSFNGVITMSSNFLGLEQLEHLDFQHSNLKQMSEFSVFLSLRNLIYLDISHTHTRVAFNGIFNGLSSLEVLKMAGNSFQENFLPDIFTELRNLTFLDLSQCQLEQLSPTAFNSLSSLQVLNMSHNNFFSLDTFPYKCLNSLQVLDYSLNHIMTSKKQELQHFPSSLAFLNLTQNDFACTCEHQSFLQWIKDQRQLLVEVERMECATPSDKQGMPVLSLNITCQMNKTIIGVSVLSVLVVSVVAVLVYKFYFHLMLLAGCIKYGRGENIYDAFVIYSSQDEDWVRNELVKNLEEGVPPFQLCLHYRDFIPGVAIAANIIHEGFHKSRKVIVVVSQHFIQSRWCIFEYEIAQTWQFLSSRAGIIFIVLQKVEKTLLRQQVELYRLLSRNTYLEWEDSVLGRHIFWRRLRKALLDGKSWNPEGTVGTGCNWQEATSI

inhibition, inactive:
CCN(CCN1C(=O)CCC1=O)c1cccc(NC(C)=O)c1 -4.21%
Cc1c(S(=O)(=O)c2ccc(Cl)cc2)csc1C(=O)Nc1ccc2c(c1)OCCO2 -2.01%
O=C(Nc1ccccc1C(=O)NCc1c(F)cccc1Cl)c1ccccc1Cl 2.65%
Nc1c(-c2nnc(SCC(=O)c3ccccc3)o2)cnn1-c1ccccc1 -5.52%
O=C(O)c1nccnc1C(=O)NCCSCc1c(F)cccc1Cl -7.53%
O=C1C=C(SCC(=O)c2ccccc2)SC(c2ccc(Cl)cc2)C1 (stereo not given) -2.02%
O=C(Nc1ccc(OCc2ccccc2)cc1)Nc1ccc2c(c1)C(=O)OC2 -6.75%
O=c1[nH]c2cc(Cl)c(Cl)cc2n1-c1ccncc1 -5.56%
C=CCn1c(SCC(=O)Nc2nnc(-c3cccs3)s2)nnc1-c1ccco1 -3.96%
CCOC(=O)CNC(=O)c1ccc(-c2cccc([N+](=O)[O-])c2)o1 2.51%
N#Cc1cccnc1NNC(=O)c1ccccc1C(=O)O 4.06%
O=S(=O)(c1ccc(Cl)s1)N1CCN(c2ccccc2)CC1 -1.65%
FC(F)(F)c1ccc(Cl)c(NC(=S)NN=C2CCCCCC2)c1 0.56%
O=C(O)c1cnc(NCc2ccccc2)s1 -1.62%
Cc1cc2c(cn1)C(=O)c1ccccc1-2 -3.73%
FC(F)(F)c1ccc(-n2cn[nH]c2=S)cc1 -1.09%
c1ccc(-n2cccc2)c(N2CCCCC2)c1 -11.1%
N#Cc1nc(-c2ccccc2)c(-c2ccccc2)nc1C#N 9.3%
CCOC(=O)CNC(=O)CCc1cc(OC)c(OC)c(OC)c1 -5.89%
CS(=O)(=O)c1ccc(C(=O)Nc2cccc(Cl)c2)cc1 -0.58%
CC(=O)c1nnc2cc(C)nn2c1C 3.88%
Cc1ccccc1C(=O)NNC(=O)c1ccccc1C1=NCCCN1 4.96%
CCOC(=O)c1cc(CC)sc1NC(=O)c1cccc(C(F)(F)F)c1 1.92%
NC(=NC(=O)CCn1c(=O)oc2ccccc21)c1cc(Cl)cc(Cl)c1 -2.8%
CCCc1nc(N)ncc1C(=O)OCC -3.52%
Cc1cc(C)nc(N/C=C(\C#N)S(=O)(=O)c2ccc(Cl)cc2)n1 -13%
O=C(/C=C/c1cccc2ccccc12)N1CCCCC1 2.1%
COc1ccc(COCC(O)CN2CCN(c3ccc(C(F)(F)F)cn3)CC2)cc1 (stereo not given) -3.92%
N#CC(Cc1ccccc1)Sc1ccccc1 (stereo not given) 5.75%
CSc1ccc(C(F)(F)F)cc1C(=O)/C=C/N(C)C -5.34%
COc1ccc(/C=N/Nc2nc(C)cc(=O)[nH]2)c(OC)c1 -3.66%
N#CCCN(CCc1ccccn1)S(=O)(=O)c1ccc2c(c1)CCO2 3.85%
Cc1c(C)c(C)c(CSC(=N)CC#N)c(C)c1C 1.02%
O=[N+]([O-])c1ccc(C2CC2(Br)Br)cc1 (stereo not given) 11.1%
Cc1ccc2oc(=O)n(CC/C(N)=N/OC(=O)c3ccc(C(F)(F)F)nc3C)c2c1 8.34%

From PubChem BioAssay AID811 (The Scripps Research Institute Molecular Screening Center, 2007)
